# Measured values taken from the supplement of paper PMC8728848.
# The full list was thinned out, with the strongest signals kept by preference.
# Experiments:
# Experiment in all cases: glycan array binding signal (z-score within array); higher = stronger binding
# Conditions in all cases: glycan notation: IUPAC condensed, linker removed
# [1] = target: Fuc(a1-2)Gal(b1-4)GlcNAc(b1-2)Man(a1-3)[Fuc(a1-2)Gal(b1-4)GlcNAc(b1-2)Man(a1-6)]Man(b1-4)GlcNAc(b1-4)[Fuc(a1-6)]GlcNAc
# Outline: (§1)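 Glycan array data were curated from 3228 arrays in the Consortium for Functional Glycomics database and kept only where the protein sequence was available. Glycan names were converted to IUPAC-condensed notation, and columns mapping to the same glycan were averaged. The binding signal is a within-array Z-score, averaged across arrays of the same protein sequence at different concentrations or buffers and across linkers. Negative Z-scores can be read as non-binding.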
# [2] = target: Fuc(a1-2)[GalNAc(a1-3)]Gal(b1-3)GlcNAc(b1-3)GalNAc
# Outline: as §1
# [3] = target: Fuc(a1-2)[GalNAc(a1-3)]Gal(b1-4)[Fuc(a1-3)]GlcNAc(b1-3)GalNAc
# Outline: as §1
# [4] = target: Fuc(a1-3)[Gal(b1-4)]GlcNAc(b1-2)Man(a1-3)[Fuc(a1-3)[Gal(b1-4)]GlcNAc(b1-2)Man(a1-6)]Man(b1-4)GlcNAc(b1-4)GlcNAc
# Outline: as §1
# [5] = target: Gal(a1-3)Gal(b1-3)GlcNAc
# Outline: as §1
# [6] = target: Gal(a1-3)Gal(b1-3)GlcNAc(b1-2)Man(a1-3)[Gal(a1-3)Gal(b1-3)GlcNAc(b1-2)Man(a1-6)]Man(b1-4)GlcNAc(b1-4)GlcNAc
# Outline: as §1
# [7] = target: Gal(a1-3)Gal(b1-4)[Fuc(a1-3)]GlcNAc(b1-2)Man(a1-3)[Gal(a1-3)Gal(b1-4)[Fuc(a1-3)]GlcNAc(b1-2)Man(a1-6)]Man(b1-4)GlcNAc(b1-4)GlcNAc
# Outline: as §1
# [8] = target: Gal(a1-3)GalNAc
# Outline: as §1
# [9] = target: Gal(a1-3)[Gal(a1-4)]Gal(b1-4)GlcNAc
# Outline: as §1
# [10] = target: Gal(a1-4)Gal(b1-4)Glc
# Outline: as §1
# [11] = target: Gal(a1-4)Gal(b1-4)GlcNAc(b1-3)Gal(b1-4)Glc
# Outline: as §1
# [12] = target: Gal(b1-3)GalNAc(b1-4)Gal(b1-4)Glc
# Outline: as §1
# [13] = target: Gal(b1-3)GlcNAc(b1-3)Gal(b1-3)GlcNAc
# Outline: as §1
# [14] = target: Gal(b1-3)GlcNAc(b1-3)Gal(b1-4)[Fuc(a1-3)]GlcNAc(b1-6)[Gal(b1-3)GlcNAc(b1-3)]Gal(b1-4)Glc
# Outline: as §1
# [15] = target: Gal(b1-3)GlcNAc6S
# Outline: as §1
# [16] = target: Gal(b1-3)[Fuc(a1-4)]GlcNAc(b1-6)GalNAc
# Outline: as §1
# [17] = target: Gal(b1-4)GlcNAc
# Outline: as §1
# [18] = target: Gal(b1-4)GlcNAc(b1-3)Gal(b1-4)GlcNAc(b1-3)Gal(b1-4)GlcNAc(b1-3)Gal(b1-4)GlcNAc(b1-2)[Gal(b1-4)GlcNAc(b1-3)Gal(b1-4)GlcNAc(b1-3)Gal(b1-4)GlcNAc(b1-3)Gal(b1-4)GlcNAc(b1-6)]Man(a1-6)[Gal(b1-4)GlcNAc(b1-3)Gal(b1-4)GlcNAc(b1-3)Gal(b1-4)GlcNAc(b1-3)Gal(b1-4)GlcNAc(b1-2)Man(a1-3)]Man(b1-4)GlcNAc(b1-4)[Fuc(a1-6)]GlcNAc
# Outline: as §1
# [19] = target: GalNAc(a1-3)Gal
# Outline: as §1
# [20] = target: GalNAc(b1-3)Gal(a1-4)Gal(b1-4)GlcNAc
# Outline: as §1
# [21] = target: GalNAc(b1-3)Gal(a1-6)Gal(b1-4)Glc
# Outline: as §1
# [22] = target: GalNAc(b1-4)GlcNAc
# Outline: as §1
# [23] = target: GalNAc(b1-6)GalNAc
# Outline: as §1
# [24] = target: Glc(a1-6)Glc(a1-6)Glc
# Outline: as §1
# [25] = target: GlcNAc(a1-4)Gal(b1-4)GlcNAc(b1-3)Gal(b1-4)[Fuc(a1-3)]GlcNAc(b1-3)Gal(b1-4)[Fuc(a1-3)]GlcNAc
# Outline: as §1
# [26] = target: GlcNAc(b1-3)Gal(b1-4)GlcNAc
# Outline: as §1
# [27] = target: GlcNAc(b1-3)Gal(b1-4)GlcNAc(b1-2)Man(a1-3)[GlcNAc(b1-3)Gal(b1-4)GlcNAc(b1-2)Man(a1-6)]Man(b1-4)GlcNAc(b1-4)GlcNAc
# Outline: as §1
# [28] = target: GlcNAc(b1-3)Gal(b1-4)GlcNAc(b1-2)[GlcNAc(b1-3)Gal(b1-4)GlcNAc(b1-6)]Man(a1-6)[GlcNAc(b1-3)Gal(b1-4)GlcNAc(b1-2)Man(a1-3)]Man(b1-4)GlcNAc(b1-4)GlcNAc
# Outline: as §1
# [29] = target: GlcNAc(b1-3)Gal(b1-4)GlcNAc(b1-3)Gal(b1-4)GlcNAc(b1-2)Man(a1-3)[GlcNAc(b1-3)Gal(b1-4)GlcNAc(b1-3)Gal(b1-4)GlcNAc(b1-2)Man(a1-6)]Man(b1-4)GlcNAc(b1-4)GlcNAc
# Outline: as §1
# [30] = target: Man(a1-2)Man(a1-6)[Man(a1-3)]Man(a1-6)[Man(a1-2)Man(a1-2)Man(a1-3)]Man(b1-4)GlcNAc(b1-4)GlcNAc
# Outline: as §1
binder,measurement,setting,value
pilr alpha (protein) MLYGVTQPKHLSASMGGSVEIPFSFYYPWELATAPDVRISWRRGHFHRQSFYSTRPPSIHKDYVNRLFLNWTEGQKSGFLRISNLQKQDQSVYFCRVELDTRSSGRQQWQSIEGTKLSIT,glycan array binding signal (z-score),[1],0.117
same,glycan array binding signal (z-score),[2],-0.147
same,glycan array binding signal (z-score),[3],6.68
same,glycan array binding signal (z-score),[4],-1.03
same,glycan array binding signal (z-score),[5],0.373
same,glycan array binding signal (z-score),[6],-0.319
same,glycan array binding signal (z-score),[7],-0.503
same,glycan array binding signal (z-score),[8],2.27
same,glycan array binding signal (z-score),[9],7.86
same,glycan array binding signal (z-score),[10],1.77
same,glycan array binding signal (z-score),[11],-0.604
same,glycan array binding signal (z-score),[12],2.46
same,glycan array binding signal (z-score),[13],-0.764
same,glycan array binding signal (z-score),[14],0.008
same,glycan array binding signal (z-score),[15],-0.425
same,glycan array binding signal (z-score),[16],-0.479
same,glycan array binding signal (z-score),[17],-0.271
same,glycan array binding signal (z-score),[18],2.72
same,glycan array binding signal (z-score),[19],0.654
same,glycan array binding signal (z-score),[20],2.72
same,glycan array binding signal (z-score),[21],-0.342
same,glycan array binding signal (z-score),[22],8.03
same,glycan array binding signal (z-score),[23],0.632
same,glycan array binding signal (z-score),[24],-0.27
same,glycan array binding signal (z-score),[25],0.876
same,glycan array binding signal (z-score),[26],-0.07
same,glycan array binding signal (z-score),[27],0.049
same,glycan array binding signal (z-score),[28],1.61
same,glycan array binding signal (z-score),[29],1.68
same,glycan array binding signal (z-score),[30],-0.021
